Compound activity: PubChem, The Scripps Research Institute Molecular Screening Center
Rows were chosen to be rich in hits. Some 4.1% of all compounds tested hit in one or more screens of this group.
DAX1 inh-1 = DAX1 (NR0B1) inhibitors, primary screen, cell-based, HEK293, Gal4-DAX1, luciferase luminescence; HEK293 Gal4-DAX1 luciferase reporter; inhibition, % at 6.75 µM; 340,000 compounds, 0.99% hits;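 active = inhibition above the mean over all tested compounds plus 3 SD, cut at about 4.2% in these data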;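 also: inhibition shows as a rise in luminescence from relieved DAX1 repression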
Target sequence (P51843 207-470 limits assumed): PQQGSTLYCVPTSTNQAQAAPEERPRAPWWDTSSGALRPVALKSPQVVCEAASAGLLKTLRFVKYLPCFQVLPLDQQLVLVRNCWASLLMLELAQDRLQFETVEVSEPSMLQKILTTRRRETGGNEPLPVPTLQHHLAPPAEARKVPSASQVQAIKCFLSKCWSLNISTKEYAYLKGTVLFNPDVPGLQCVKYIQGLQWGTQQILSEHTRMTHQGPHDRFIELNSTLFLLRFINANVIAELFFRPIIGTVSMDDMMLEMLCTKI
DAX1 inh-2 = DAX1 (NR0B1) inhibitors on StAR promoter, primary screen, cell-based, luminescence, SF-1 (NR5A1), full-length DAX-1 | HEK293T StAR-luciferase reporter, SF-1/DAX-1 repression relief | inhibition, % at 6.8 µM | 370,000 compounds, 1.1% hits | AID 652010, 2013;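 active = inhibition above the mean over all tested compounds plus 3 SD, cut at about 3.6% in these data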;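 also: higher inhibition means more luminescence from relief of DAX-1 repression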
ssDAF-12 act = S. stercoralis DAF-12 nuclear receptor activators, primary screen, cell-based, luminescence, HEK293, GRIP1 co-expression, lit1-tk-luc; 370,000 compounds, 1% hits; Nuclear hormone receptor DAF-12 (Strongyloides stercoralis); activation, % at 6.8 µM; AID 652126, 2013; HEK293 ssDAF-12/GRIP1 lit1-tk-luc reporter; % of 3 µM dafachronic acid response;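 active = activation above the mean over all tested compounds plus 3 SD, cut at about 0.9% in these data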
hcDAF12 agonist = H. contortus DAF-12 nuclear receptor activators, primary screen, cell-based, luminescence, HEK293, lit1-tk-luc reporter | HEK293 hcDAF-12 lit1-tk-luc reporter; 0% DMSO, 100% Δ7-dafachronic acid | activation, % at 6.8 µM | 370,000 compounds, 1.4% hits | AID 652067, 2013;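 active = activation above the mean of all tested compounds plus 3 SD, cut at about 5.5% in these data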
hgDAF12 agonist = H. glycines DAF-12 receptor agonists, primary screen, cell-based, luminescence, HEK293, GAL4 fusion, UAS-luciferase; Nuclear hormone receptor DAF-12 (Heterodera glycines), GAL4 fusion; HEK293 GAL4-hgDAF12 UAS-luciferase reporter, agonist luminescence; normalized to butyrate control; activation, % at 6.8 µM; 370,000 compounds, 1.8% hits;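 active = activation above a cutoff set at the mean of all screened compounds plus 3 SD, cut at about 10% in these data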
Numbers stand for hits; i = inactive; nt = no result given.

SMILES	DAX1 inh-1	DAX1 inh-2	ssDAF-12 act	hcDAF12 agonist	hgDAF12 agonist
O=C(Nc1ccc(Cl)cc1)Nc1nccs1	i	i	i	i	10.5
CC(C)c1ccccc1NC1=NCCCS1	i	i	i	i	i
CC1=CC(=O)NP(=O)(Oc2ccc3ccccc3c2)N1 (centres undefined)	i	i	i	i	i
O=C1NC(=O)N(CCC2=CCCCC2)C(=O)/C1=C/c1cccs1	nt	i	1.7	i	i
COc1cc2nc(CN3CC=C(c4ccccc4)CC3)[nH]c(=O)c2cc1OC	6.0	i	i	i	i
CCOC(=O)[C@]12Cc3cc(C)ccc3[C@H]1N(C(C)C)C(=O)c1ccccc12	nt	4.2	i	i	i
COc1cc2c(cc1OC)C13CCN4CC5=CCOC(CC(=O)O)C(C5CC41)C3N2 (centres undefined)	5.7	i	i	i	i
CCOP(=O)(OCC)C1(C(=O)O)CCCC1	5.1	i	i	i	i
CNS(=O)(=O)c1ccc(N=Cc2c(O)n(-c3ccccc3)c(=O)[nH]c2=O)cc1	i	i	i	i	i
CCCCCn1c(=O)c(C(=O)Nc2ccccc2)c(O)c2ccccc21	i	i	i	7.8	i
C[C@]12CC[C@H](O)C[C@H]1CC[C@@H]1[C@@H]2CC[C@]2(C)C(=O)CC[C@@H]12	4.3	i	i	i	i
CCC(C)C1NC(=O)C2CCCN2C(=O)C(CC(C)C)OC(=O)CCNC(=O)C(C)N(C)C(=O)C(C(C)C)N(C)C1=O (centres undefined)	i	3.7	i	i	i
CCC1(CCc2ccncc2)C(=O)NC(=O)NC1=O	i	i	i	i	i
C/C(=N\NC(=O)c1ccccc1)c1c(O)n(Cc2ccccc2)c(=O)[nH]c1=O	nt	i	i	i	11.4
O=c1c([N+](=O)[O-])cn(O)cc1[N+](=O)[O-]	4.4	i	i	i	i
CN1CCN(c2nc3ccccn3c(=O)c2C=C2C(=O)N(C)C(=O)N(C)C2=O)CC1	i	nt	nt	nt	nt
N#Cc1ccc2nc(-c3ccc(CN4CCC(n5c(=O)[nH]c6cc(Cl)ccc65)CC4)cc3)c(-c3ccccc3)nc2c1	nt	i	i	i	i
CN1CCN(S(=O)(=O)c2cnc(Cl)c(Br)c2)CC1	i	i	i	i	i
CSc1nc(Cl)c(Br)c(N2CC2)n1	4.6	i	i	i	i
O=C(c1ccc(F)c([N+](=O)[O-])c1)N1CC2CC(C1)c1cccc(=O)n1C2 (centres undefined)	i	i	i	i	i
Cc1ccc(OP2(=O)Nc3cc(C)c(C)cc3S2)cc1 (centres undefined)	i	i	i	5.7	i
CSC(=Nc1ccccc1)c1c(O)n(C)c(=O)n(C)c1=O	i	i	i	5.7	i
COc1ccccc1N(CC(=O)NC1CCCCC1)C(=O)c1cnn(C(C)C)c1	i	i	1.3	i	i
O=c1[nH]c(=S)n(Cc2ccc(F)cc2)c(O)c1C=NCC1CCCO1 (centres undefined)	6.2	i	i	i	i
C=CCCC[C@@H]1OC(=O)CNC(=O)C([C@@H](C)CC)NC(=O)[C@@H]2CCCN2C(=O)C([C@@H](C)CC)OC(=O)[C@H](Cc2ccccc2)N(C)C(=O)[C@H](C(C)C)NC(=O)C1(C)C (some centres undefined)	nt	i	i	i	i
SMILES	DAX1 inh-1	DAX1 inh-2	ssDAF-12 act	hcDAF12 agonist	hgDAF12 agonist
COc1ccc2nc(-c3ccc(CN4CCC(n5nnc6ccccc65)CC4)cc3)c(-c3ccccc3)nc2c1	nt	i	i	i	i
CN(C)C(=O)Oc1ccnc2cc(Cl)ccc12	5.5	i	i	i	i
Cc1nn(CC(C)C)c(Cl)c1C(=O)NC1CCC(C)CC1 (centres undefined)	i	4.2	i	i	i
CC(=NNC(=S)N1CC2CCC(CC2)C1)c1nccs1	i	i	i	i	12.1
CCC(=Nc1ccc(OC)cc1OC)c1c(O)n(C)c(=O)n(C)c1=O	i	i	i	i	i
COc1ccc(S(=O)(=O)N2Cc3cnnn3-c3ccccc3C2C#N)cc1 (centres undefined)	i	i	i	i	i
CC(=O)OC1CC(OC2C(O)CC(OC3C(O)CC(OC4CCC5(C)C(CCC6C5CCC5(C)C(C7=CC(=O)OC7)C(O)CC65O)C4)OC3C)OC2C)OC(C)C1OC1OC(CO)C(O)C(O)C1O (centres undefined)	i	i	i	i	i
C1=C(c2c[nH]c3ccccc23)CCN(Cc2ccccc2)C1	i	i	i	i	i
CCCC(C)C1C(C#N)=C(N)Oc2c1c(=O)oc1ccccc21 (centres undefined)	i	i	i	i	i
O=C(CN1CCCCC1)c1cccc(Br)c1	i	i	i	i	i
O=C(c1cc(Br)ccc1Cl)N1CCC2(CC1)OCCO2	i	i	i	i	i
Cc1cc(N2CCNC[C@@H]2C)ccc1N1CC[C@@H](O)C1	nt	i	i	i	i
COCCN1C(=O)NC(=O)/C(=C\c2ccc(F)cc2)C1=O	i	i	i	i	i
O=C1NC(=S)N(c2ccc(Br)cc2)C(=O)/C1=C/N1CCN(C(=O)c2ccco2)CC1	4.7	i	i	i	i
CCNC(=S)N(C)CCc1cc2c(c(OC)c1C=C1C(=O)N(C)C(=O)N(C)C1=O)OCO2	nt	i	i	i	i
CC(Cc1ccccc1)NC(=O)NC(C)Cc1ccccc1 (centres undefined)	i	i	i	i	13.0
Cc1ccc(/C=C2\C(=O)NC(=S)N(c3ccccc3F)C2=O)s1	i	i	i	i	i
CC(=O)c1c(C)[nH]c(C(=O)N2CCC3(CC2)OCCO3)c1C	i	i	i	i	i
COc1cc(OC)c([C@H]2C=C(C)[C@H]3C[C@@H]2C3(C)C)c(OC)c1	i	i	i	i	i
CCOC(=O)c1sc(/N=C/c2c(O)n(-c3cccc(C)c3)c(=O)[nH]c2=O)c(C#N)c1C	i	i	i	i	i
Cc1nn(Cc2ccccc2Cl)c(Cl)c1C(=O)OCC(=O)NC(=O)NC1CCCCC1	i	i	i	i	i
Cc1cc(C(=O)Nc2ccccc2)nn1C(C)(C)C	i	i	i	i	i
CC(C)Oc1ccc(C2C(C#N)=C(N)Oc3c2c(=O)oc2ccccc32)cc1 (centres undefined)	i	i	i	i	i
COc1ccc(-n2c(-c3ccc(C)cc3)nc3ccccc3c2=O)cc1	i	i	i	i	i
CCOC(=O)[C@]12Cc3cc4ccccc4cc3[C@H]1N(Cc1ccccc1)C(=O)c1cc(OC)ccc12	nt	3.7	i	i	i
